Several values for one entry are separate records, joined by “and”; a condition that tells them apart may be missing. Identical values can stand only once. In all, about 360,000 compounds went through this assay and about 11,000 (3.1%) were called active. For the sample, actives were picked, then their nearest neighbours and some compounds at random. A number with no mark means an inactive call. Rule as the data show it: active = activity change below about -30%; inactive = the rest.
The molecules below were run against D(1A) dopamine receptor (Homo sapiens) (UniProt P21728) (assay: Antagonist of Human D 1 Dopamine Receptor: qHTS). Details: HEK293 TREx D1 cells, calcium flux, dopamine EC80; at 10 µM; hits give low values.
Summary of the method: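 Compound effects on dopamine-evoked calcium signalling were measured in tetracycline-induced HEK293 Trex D1 cells. Dopamine at EC80 followed a 180 s compound pre-read, and fluorescence was tracked kinetically for 180 s more.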
% is scaled to controls: 0 for no effect and ±100 for the full control effect.

D(1A) dopamine receptor (Homo sapiens), sequence (P21728 whole entry, looked up): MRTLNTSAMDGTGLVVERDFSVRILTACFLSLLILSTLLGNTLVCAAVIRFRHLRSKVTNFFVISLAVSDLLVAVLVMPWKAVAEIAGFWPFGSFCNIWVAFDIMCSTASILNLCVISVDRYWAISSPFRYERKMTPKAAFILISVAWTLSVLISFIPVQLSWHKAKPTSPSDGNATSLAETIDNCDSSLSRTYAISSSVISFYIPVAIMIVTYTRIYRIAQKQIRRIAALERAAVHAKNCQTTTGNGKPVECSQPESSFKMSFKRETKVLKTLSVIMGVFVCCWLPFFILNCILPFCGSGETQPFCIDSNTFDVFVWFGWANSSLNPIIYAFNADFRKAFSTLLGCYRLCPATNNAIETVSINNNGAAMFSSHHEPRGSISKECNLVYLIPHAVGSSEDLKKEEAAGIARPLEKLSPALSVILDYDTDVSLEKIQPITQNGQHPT

Row | Structure (SMILES) | activity change, negative = inhibition
1 | CN(C)CCCn1c(=O)n(Cc2ccccc2)c(=O)c2c3c(sc21)CCCCC3 | 3.11%
2 | CCc1ccc(S(=O)(=O)c2nnn3c2nc(N2CCN(CC)CC2)c2sccc23)cc1 | 8.88%
3 | CCn1cc(C(=O)NCc2ccccc2)c(=O)c2cc(S(=O)(=O)N3CCCCC3)ccc21 | 1.17%
4 | O=C(O)CCC(=O)N(Cc1ccccc1)Cc1ccccc1 | -11.6%
5 | CCc1cccc(NC(=O)CCNS(=O)(=O)c2cccc3nonc23)c1 | 8.81% and 29.5%
6 | O=C(c1cc(-c2ccc(O)cc2)on1)N1CCOCC1 | -2.21%
7 | CCOC(=O)c1c(NC(=O)c2ccc(S(=O)(=O)N(C)CC3CCCO3)cc2)sc2c1CC(C)(C)NC2(C)C (stereo unspecified) | -2.75%
8 | COc1ccc(C(=O)NC(C)CCc2ccccc2)c(OC)c1 (stereo unspecified) | -36.3% (active)
9 | COc1ccccc1NC(=O)C1=C(C)Nc2nc(SCC(=O)c3ccc(C)cc3)nn2C1c1ccccc1C (stereo unspecified) | 4.06%
10 | CCc1nn(CC(=O)Nc2cc(C)cc(C)c2)c(=O)c2cc3sccc3n12 | 3.41%
11 | O=C(Nc1cccc(Cl)c1)c1csnn1 | 0.926%
12 | CCN(CC)CCN(C(=O)c1ccc(N2C(=O)CCC2=O)cc1)c1nc2cc3c(cc2s1)OCO3 | 6.3%
13 | COC(=O)c1cc(NC(=O)c2sc3ccccc3c2Cl)cc(C(=O)OC)c1 | 5.62%
14 | COc1ccc(-c2noc(CSc3nc4ccc(C)cc4[nH]3)n2)cc1 | -1.27%
15 | Cc1cc(O)c(C(c2ccccc2)N2CCN(c3ccccc3F)CC2)c(=O)n1Cc1ccco1 (stereo unspecified) | -28.1%
16 | COc1cc(/C=C2\CCCc3c2nc2ccccc2c3C(=O)O)cc(Cl)c1O | -14.9%
17 | Cc1cccc(S(=O)(=O)c2cn(Cc3ccccc3)c3cc(N4CCOCC4)c(F)cc3c2=O)c1 | 0.0166%
18 | COc1cc(NC(=O)Cn2nc(-c3ccc(C)c(C)c3)ccc2=O)cc(OC)c1 | -2.73%
19 | COCCNC(=O)c1onc(CSc2cccc(C)c2)c1C(=O)O | 2.03%
20 | CC(=O)c1sc(NC(=O)C2=NN(c3ccccc3)C(=O)CC2)nc1C | 2.3%
21 | O=C(O)CC/C(=C\c1cc2c(cc1Br)OCO2)c1nc2ccccc2s1 | -6.84%
22 | COc1ccc(CCNC(=O)c2cnc3sc(N4CCCCCC4)nn3c2=O)cc1OC | -6.51%

Row | Structure (SMILES) | activity change, negative = inhibition
23 | O=C(CSc1ccc([N+](=O)[O-])cn1)Nc1ccc(N2CCOCC2)cc1 | 0.609%
24 | CCCNC(=O)c1ccc(N2CCC3(CC2)CC(c2cccc(Br)c2)=NO3)c(NC(=O)c2ccco2)c1 | -2.71%
25 | Cc1ccc(NC(=O)Nc2ccccc2)c(Br)c1 | -35.1% (active)
26 | CCn1c2ccccc2c2cc(CN3CCN(Cc4cccc(Cl)c4)CC3)ccc21 | -24.4%
27 | Cc1nc(NNC(=O)c2ccccc2)cc(-c2ccccc2)n1 | -10.3%
28 | CCOc1ccc(N(CC)S(=O)(=O)N2CCCC(C(=O)Nc3ccc(C(C)=O)cc3)C2)cc1 (stereo unspecified) | -25.1%
29 | Cc1nn(-c2nc(-c3ccccc3)cc(C(F)(F)F)n2)c(C)c1Cl | 5.82%
30 | CC(=O)c1ccc(NC(=O)c2nc3nc(C)cc(C(F)F)n3n2)cc1 | 6.33%
31 | CCc1cccc(C)c1Nc1c(-c2ccc(N(C)C)cc2)nc2ncccn12 | 6.48%
32 | CCOc1cc(C2C(C(=O)c3ccco3)=C(O)C(=O)N2Cc2ccccc2)ccc1O (stereo unspecified) | 9.97%
33 | COc1ccccc1NC(=O)c1oc2ccccc2c1NC(=O)COc1ccccc1OC | -10.7%
34 | CCOC(=O)c1ccc(NC(=O)CCS(=O)(=O)c2ccc3c(c2)oc(=O)n3C)cc1 | -34.1% (active)
35 | OCc1cnc(SCc2ccc(F)cc2)n1Cc1ccc(F)cc1 | -1.85%
36 | CCOC(=O)c1c(NC(=O)COc2cc(C)ccc2C(C)C)sc(C)c1C | 8.46%
37 | CCc1cccc(-n2nnc(-c3nsc(NC(=O)c4ccc(C)cc4)n3)c2C)c1 | 16.6%
38 | CCc1cccc(NC(=O)CCC(=O)O)c1 | -45.7% (active)
39 | CCCCNC(=O)c1onc(CSc2cccc(OC)c2)c1C(=O)O | -73.2% (active)
40 | CC1CCN(c2nc3ccc(C(=O)N4CCN(c5ccccc5)CC4)cc3s2)CC1 | 4.36%
41 | CCOc1cccc(SCc2noc(C(=O)NC(C)C)c2C(=O)O)c1 | 3.21%
42 | COc1ccc(CNC(=O)c2cc3cccc(OC)c3oc2=O)cc1 | -1.99%
43 | COc1ccc(-c2nn(CC(=O)Nc3ccccc3F)c3c2cnc2ccc(F)cc23)cc1 | -0.202%
44 | NS(=O)(=O)c1ccc(NC(=O)COC(=O)c2c3c(nc4ccccc24)/C(=C\c2ccc4c(c2)OCO4)CCC3)cc1 | -45.1% (active)

Row | Structure (SMILES) | activity change, negative = inhibition
45 | CS(=O)(=O)c1ccc(-c2nnc(NC(=O)c3ccc4c(c3)OCCO4)o2)cc1 | -10.1%
46 | CC(=O)c1ccc(NC(=O)C2CCN(S(=O)(=O)c3c(C)noc3/C=C/c3ccc(C)cc3)CC2)cc1 | 0.387%
47 | COc1ccc(N2C(=O)CS(=O)(=O)C23C(=O)N(Cc2ccc(C)cc2)c2ccccc23)cc1Cl (stereo unspecified) | -16%
48 | Cc1cccc(CCNC(=O)c2ccc3c(c2)nc2n3CCC(C)C2)c1 (stereo unspecified) | 2.06%
49 | O=C(/C=C/c1ccc([N+](=O)[O-])cc1)NCCSCc1ccco1 | -97.8% (active)
50 | COc1ccc(-c2c(C)c3ccc(O)c(CN4CCCC4)c3oc2=O)cc1OC | 3.24%
51 | COc1cc(NC(=O)C2=CC(c3ccco3)=NS(=O)(=O)N2C)cc(OC)c1OC | -11.3% and -11.4%
52 | CN(CC(=O)Nc1ccccc1F)S(=O)(=O)c1ccc2c(c1)c(=O)n(C)c(=O)n2C | 8.37%
53 | O=C(C1CCC1)N1CCN(c2ccccc2)CC1 | 6.47%
54 | COc1ccc(S(=O)(=O)N2CCC(C(=O)OCC(=O)c3ccccc3)CC2)cc1[N+](=O)[O-] | -3.94%
55 | Cc1ccc(C(=O)CS(C)(=O)=O)cc1 | -33.3% (active)
56 | COc1ccc(N2CCN(c3nc(-c4ccccc4F)nc4ccccc34)CC2)cc1 | -14.4%
57 | O=C(COc1ccccc1)N1CCN=C1SCc1cccc(F)c1 | -31.4% (active)
58 | Cc1c(NC(=O)C(C)(C)C)cccc1-c1nc2ccccc2s1 | 0.443%
59 | Cc1ccc(Cl)cc1NC(=O)CSc1nccn1C | -34.7% (active)
60 | COCCCNCCOCCOc1ccc(Cl)cc1Br | -34.7% (active)
61 | COc1ccc(Cn2ccn(Cc3cccc(OC)c3)c(=O)c2=O)cc1 | -44.5% (active)
62 | CC(=O)N1CCN(CC(=O)Nc2ccc(C)c(F)c2)CC1 | 1.94%
63 | Cc1ccc(NC2=C(c3ccc(C(F)(F)F)cc3)C(=O)c3ccccc32)cc1F | -32.9% (active)
64 | CC1Cc2cc(S(=O)(=O)CCC(=O)Nc3ccc(F)c(Cl)c3)ccc2N1C(=O)C1CC1 (stereo unspecified) | -8.79%
65 | CCOC(=O)c1c(C)[nH]c(C)c1S(=O)(=O)NCC(=O)NCc1cccc(C)c1 | 13.9%
66 | COC(=O)c1ccc(/C=N/OCC(=O)Nc2cc(F)ccc2F)cc1 | -33% (active)

Row | Structure (SMILES) | activity change, negative = inhibition
67 | Cc1cc(C)c(NC(=O)CCc2c(C)nc3c(c(C)nn3C(C)(C)C)c2C)c(C)c1 | 1.02%
68 | COc1ccc(-n2nnc(-c3nsc(NC(=O)c4ccc(C)c(C)c4)n3)c2C)cc1Cl | 2.45%
69 | COc1ccc(-c2cn3c(n2)sc2cc(C(=O)Nc4ccc(F)cc4)ccc23)cc1 | -1.55%
70 | O=C(Nc1ccc(F)cc1)C1CCN(C(=O)c2ccc([N+](=O)[O-])cc2)CC1 | -37.8% (active)
71 | COc1cccc(NC(=O)N2CCN(C(=O)c3nsc4ccccc34)CC2)c1 | -44.8% (active)
72 | CC1CCCCN1CC(=O)N1CCCc2c1c(=O)oc1ccc(OCc3ccccc3)cc21 (stereo unspecified) | 4.23%
73 | COc1cccc(CNC(=O)CCC(=O)N2CC3CCCN3c3ccccc32)c1 (stereo unspecified) | -1.97%
74 | Cc1cccc(C2c3[nH]c4ccccc4c3CCN2C(=O)c2cc(-c3cccn3C)n[nH]2)n1 (stereo unspecified) | 8.11%
75 | Cc1ccc2c(c1)N(CC(=O)NCC1CCCO1)C(=O)CO2 (stereo unspecified) | -13.8%
76 | Cc1ccsc1CN(C(=O)c1oc2ccc(Br)cc2c1C)C1CCS(=O)(=O)C1 (stereo unspecified) | -12.9%
77 | COc1ccc(S(=O)(=O)NCCSc2nnnn2-c2ccccc2)cc1 | -6.65%
78 | CCN1CCN(Cc2c(O)ccc3c(=O)c(-c4ccc(OC)c(OC)c4)c(C(F)(F)F)oc23)CC1 | 10.8%
79 | Cc1cccc(N2CCN(c3ccc(C(=O)O)cc3NC(=O)c3ccccc3F)CC2C)c1 (stereo unspecified) | 20.1%
80 | CC(=O)c1sc(NC(=O)CCN2C(=O)C3CC=CCC3C2=O)nc1-c1ccccc1 (stereo unspecified) | 2.17%
81 | Cc1[nH]n(C)c(=O)c1N=Nc1ccc(S(C)(=O)=O)cc1 | -33.8% (active)
82 | O=C(Nc1ccc2nc(SCC(=O)N3CCCc4ccccc43)sc2c1)c1ccc(Cl)cc1 | -13.6%
83 | CCOC(=O)N1CCN(S(=O)(=O)c2ccc(Br)cc2)CC1 | -1.63%
84 | CCOc1ccccc1NC(=O)Cn1nnc(C(=O)Nc2ccc(C)c(C)c2)c1N | 6.21%
85 | Cn1c(=O)c2c(-c3ccccc3Br)n(Cc3ccccc3)cc2n(C)c1=O | -11.3%
86 | Cc1ccc(NC(=O)NC(C)c2c(-n3cccc3)sc(C)c2C)c(C)c1 (stereo unspecified) | -16%

Reference: PubChem BioAssay AID504652 (National Center for Advancing Translational Sciences (NCATS), 2011)
